The record followed here is PubChem BioAssay (EPA / NIEHS).

The source made the active and inactive calls. The calls were made as follows: active = hit-call score of the fitted dose curve at least 0.9, where 1 is the maximum; inactive = score below 0.9.

The assay can be described thus: CCTE_Mundy_HCI_Cortical_Synap_Neur_Matur_NeuriteLength: CCTE's Synaptogenesis and Neurite Maturation Assay in rat cortical cells for Neurite Length, Mundy Lab (AID 2284214). As to the method:
CCTE_Mundy_HCI_Cortical_Synap&Neurite_Matur is a multiplexed, cell-based-readout assay that uses rat primary cortical cells with measurements taken at 288.33 hours after chemical dosing in a microplate: 96-well plate.CCTE_Mundy_HCI_Cortical_Synap_Neur_Matur_NeuriteLength is one of eight components of the CCTE_Mundy_HCI_Cortical_Synap&Neurite_Matur assay. It measures synaptogenesis and neurite maturation related to neurite length using High Content Imaging of fluorescently labelled markers.[…] Using a type of morphology reporter, loss -of-signal activity can be used to understand developmental effects.
Cells are plated onto 96 well plates and allowed 2 hr for attachment to the substrate. At days in vitro (DIV) 5, Cytosine Arabinoside (AraC) is added to arrest glial cell growth. Chemicals are dosed and a media change is performed at DIV 7 of differentiation and is continued through DIV 12 when the experiment is terminated. Cells are fixed with […] and Hoechst Dye. Cells are stained using Millipore Mouse anti-MAP2MAB3418 (1:800) and Millipore Rabbit anti-Synaptophysinsc-1750 (1:250) primary antibodies and Alexa Fluor-488 goat anti-mouse and AlexaFluor-546 goat anti-rabbit secondary antibodies to label neuronal cell nuclei, synapses and neurites. A Cellomics ArrayScan VTi HCS Reader is used for automated image acquisition and analysis of neurite outgrowth.
Turning to `C[C@@H]1CC[C@@H](C(C)(C)O)[C@H](O)C1`, the compound was classed as inactive. As for `CN(C)CCCn1cc(C2=C(c3c[nH]c4ccccc34)C(=O)NC2=O)c2ccccc21`, the compound was classed as inactive.

For the compound `Cc1[nH]n(C)c(=O)c1C(=O)c1ccc(C(F)(F)F)cc1S(C)(=O)=O`, the compound was called inactive. On the same count and under the same terms, the value for `CC(=O)N[C@@H](CC(=O)O)C(=O)O` was “inactive”; that for `C[C@@H]1CCO[C@H]2Cn3cc(C(=O)NCc4ccc(F)cc4F)c(=O)c(O)c3C(=O)N12` was “inactive”. Take `CCc1ccccc1`: the result was inactive. The same measure, in the same setting: the value for `F` was “inactive”.

As for `CC(CNC(=S)[S-])NC(=S)[S-].[Zn+2]` (stereo not given), the half-maximal activity concentration (AC50) (usually the concentration at which the activity in the assay is half-maximal) was 50 µM (active). Take `CC(C)c1nn(C(=O)NC(C)(C)C)c(=O)n1N`: the compound was classed as inactive. Regarding `BrC1CC(Br)CC(Br)CC(Br)CC(Br)CC(Br)C1` (stereo not given), the half-maximal activity concentration (AC50) is 4.04 µM (active). Consider `CCCCCC(C)(CC)C(=O)NC` (stereo not given), for which the compound was classed as inactive. On to `[O]=[V]([OH])([OH])[OH]`, for which the AC50 was 27 µM (active). Take `CCCCCC=C(C)C(CC)CCO` (stereo not given): the call was inactive.

Turning to `CC(C)O`, the result was inactive. For the compound `O=C1CC2(CCCC2)CC(=O)N1CCCCN1CCN(c2ncccn2)CC1`, the compound was called inactive.
